Rv3671c inh: Rv3671c (M. tuberculosis) protease inhibition; inhibition, % at 5.96 µM; 320,000 compounds, 0.048% hits; P9WHR9; in the data active = inhibition above about 38%;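 note: extracellular domain of Rv3671c used as enzyme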
UGM FP inh: inhibitors of M. tuberculosis UDP-galactopyranose mutase; 320,000 compounds, 0.06% hits; inhibition, % at 10 µM; AID 504406; P9WIQ1; purified UGM, fluorescence polarization probe displacement; in the data active = inhibition above about 10%, passing the limit was not always enough
RecA intein inh: inhibitors of M. tuberculosis RecA intein splicing | inhibition, % (test concentration not listed) | P9WHJ3 | 290,000 compounds, 0.75% hits | AID 2221 | cell-free RecA intein splicing, fluorescence; in the data active = inhibition above about 30%
FBA Mtb inh: inhibits M. tuberculosis FBA enzyme. 360,000 compounds, 2.3% hits. AID 588726. inhibition, % at 1 µM. purified M. tuberculosis FBA, fluorescence read-out
Target sequence (P9WQA3 whole entry, looked up): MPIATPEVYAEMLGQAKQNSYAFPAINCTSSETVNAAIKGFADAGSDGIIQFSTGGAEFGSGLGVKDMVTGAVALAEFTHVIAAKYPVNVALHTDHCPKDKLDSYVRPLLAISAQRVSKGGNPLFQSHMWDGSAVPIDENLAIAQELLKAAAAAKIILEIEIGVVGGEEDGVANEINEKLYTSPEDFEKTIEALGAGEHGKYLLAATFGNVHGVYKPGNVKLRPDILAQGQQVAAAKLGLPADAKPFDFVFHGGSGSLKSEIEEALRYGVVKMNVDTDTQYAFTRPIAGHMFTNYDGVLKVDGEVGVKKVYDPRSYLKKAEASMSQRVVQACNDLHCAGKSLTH
Mtb bLac sens: beta-lactam sensitization of Mtb H37Rv | AID 434955 | 330,000 compounds, 0.27% hits | inhibition, % at 25 µM | M. tuberculosis H37Rv growth with meropenem, percent inhibition; call rule not given here;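 note: growth measured after seven days incubation then overnight dye step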
GDH-TPI counter-1: counter-screen for M. tuberculosis FBA inhibitors: GDH-TPI coupled enzymes. GDH-TPI coupled enzyme counterscreen, NADH absorbance. inhibition, % at 4.8 µM. 360,000 compounds, 1.2% hits; in the data active = inhibition above about 30%
Mtb FBA inh conf: Mtb FBA inhibition, confirmed; inhibition, % at 1 µM; purified M. tuberculosis FBA, fluorescence read-out; 5,600 compounds, 78% hits; AID 651616; shares compounds with FBA Mtb inh
GDH-TPI counter-2: counter-screen for M. tuberculosis FBA inhibitors: GDH-TPI coupled enzyme inhibition. inhibition, % at 1 µM. 5,600 compounds, 81% hits. GDH-TPI coupled enzyme counterscreen, fluorescence. shares compounds with FBA Mtb inh; in the data active = inhibition above about 10%
Numbers stand for hits; . = inactive; / = no result shown; + = active, no number. The list is not random: actives were taken first. Their share in the collection is about 4%. Cut-off read from the data, not from the text of the source, unless noted: active = inhibition above about 27%; inactive = the rest.

SMILES | Rv3671c inh | UGM FP inh | RecA intein inh | FBA Mtb inh | Mtb bLac sens | GDH-TPI counter-1 | Mtb FBA inh conf | GDH-TPI counter-2
COc1ccccc1Oc1coc2cc(OCC(N)=O)ccc2c1=O | . | . | . | . | . | . | / | /
Cc1ccc(CNS(=O)(=O)c2c(C)nc3scc(C)n3c2=O)cc1 | . | . | . | . | . | . | / | /
COc1ccc(N=Nc2nc(-c3ccccc3)c(-c3ccccc3)[nH]2)cc1 | . | / | . | . | . | . | / | /
O=C(COc1ccc2c3c(c(=O)oc2c1)CCCC3)NC(Cc1ccc(Cl)cc1)C(=O)O (configuration not stated) | . | . | . | 67 | . | . | 124 | 100
N#Cc1nc(-c2ccco2)oc1N1CCOCC1 | . | . | . | 82 | . | . | 198 | 160
Nc1ccccc1C(=O)NCCCN1CCN(c2cccc(Cl)c2)CC1 | . | . | . | 54 | . | . | 69 | 72
O=S(=O)(Nc1ccc(-c2csc(-c3ccccc3)n2)cc1)c1ccc(F)cc1 | . | . | . | . | . | . | / | /
CCOc1c2ccc(C(=O)NCCc3cccs3)cc2nn1CC | . | . | . | 58 | . | . | 28 | 18
CCc1c(C)nc2ncnn2c1Nc1ccc(C#N)c(Cl)c1 | . | . | . | . | . | . | / | /
CC(C)(C)c1ccc(-c2nc(C#N)c(NCc3ccncc3)o2)cc1 | . | . | . | . | . | . | / | /
Cc1nc(N2CCN(c3ccccn3)CC2)c2c(C)c(C(=O)N3CCN(c4cccc(Cl)c4)CC3)sc2n1 | . | . | . | . | . | . | / | /
CCCc1cc(=O)oc2cc(C)cc(OCC(=O)Nc3ccc(S(N)(=O)=O)cc3)c12 | . | . | . | . | . | . | / | /
CCOC(=O)/C=c1\s/c(=C(\C#N)C(=O)NC)n(-c2ccccc2)c1=O | . | . | . | . | . | . | / | /
O=C(NC1CCOc2ccccc21)c1ccc(Cl)nc1 (configuration not stated) | . | . | . | . | . | . | / | /
CC1(C)CC(=O)C2=C(C1)c1c(ccc3ccccc13)NC2c1ccc(Br)o1 (configuration not stated) | . | . | . | 31 | . | . | 174 | 148
N#Cc1nc(-c2ccco2)oc1NCCc1ccccc1 | . | . | . | 41 | . | . | 49 | 40
COc1ccc(-c2oc3cc(OC(C)=O)cc(OC(C)=O)c3c(=O)c2OC)cc1 | / | / | / | . | / | . | / | /
CC(=O)Nc1ccc(-n2cc(-c3ccccc3)[nH]c2=S)cc1 | . | . | . | . | . | . | / | /
COc1ccc2nc3c(cc2c1)c(NC(=O)C1CCCO1)nn3CC(C)C (configuration not stated) | . | . | . | 39 | . | . | . | .
CC(C)c1ccc(NC(=O)C2Cc3c(-c4ccc(Cl)cc4)ccnc3O2)cc1 (configuration not stated) | / | / | / | . | / | . | / | /
Cc1c(C)c2ccc(OC(C)C(=O)N3CC[C@@]4(O)CCCC[C@H]4C3)c(C)c2oc1=O (some centres not stated) | . | . | . | 69 | . | . | 53 | 41
Cn1c2ccccc2c(=O)c2ccc(NCCc3cccs3)cc21 | . | . | / | 109 | . | . | . | .
Oc1ccc(C[C@H]2CN([C@@H](Cc3cccc(O)c3)CN3CCC[C@@H]3CN3C(=S)NC[C@@H]3Cc3ccccc3)C(=S)N2CC2CCCCC2)cc1 | / | / | / | . | / | / | / | /
Fc1ccc2nc(Nc3nc4cc5c(cc4s3)OCO5)sc2c1 | . | . | . | 38.3 | . | . | 55.5 | 52.2
Cc1c(CC(=O)N2CCN(C(=O)C3COc4ccccc4O3)CC2)c(=O)oc2cc(O)c(Cl)cc12 (configuration not stated) | . | . | . | / | . | . | / | /
SMILES | Rv3671c inh | UGM FP inh | RecA intein inh | FBA Mtb inh | Mtb bLac sens | GDH-TPI counter-1 | Mtb FBA inh conf | GDH-TPI counter-2
COc1ccc(Nc2nc(NCc3cccs3)nc3ccsc23)cc1OC | / | / | / | . | / | . | / | /
O=c1oc2ccccc2c2c1ccc1ccccc12 | / | / | / | 28.6 | / | . | 51.4 | 42.8
CC1Nc2ccccc2C(=O)N1NS(C)(=O)=O (configuration not stated) | . | . | / | 50 | . | . | 74 | 61
O=C(CSCc1nc2scc(-c3cccs3)c2c(=O)[nH]1)Nc1ccccn1 | . | . | . | 33.9 | . | . | . | .
COc1ccc(S(=O)(=O)N2CCCCCC2)cc1C(=O)Nc1cc(C)ccn1 | . | . | / | . | . | . | / | /
Cc1cccc(S(=O)(=O)c2c(N)n(-c3ccccc3)c3nc4ccccc4nc23)c1 | . | . | . | 74 | . | . | 63 | 50
Cc1ccc(C(=O)N/N=C/c2ccoc2)cc1C | . | . | . | . | . | . | / | /
Cc1nc(CS(=O)(=O)c2ccc(Cl)cc2)cc(Sc2ccccc2Cl)n1 | . | . | . | 31 | . | . | 110 | 98
Cc1cc(=O)oc2cc(OC(=O)c3ccccc3)ccc12 | . | . | . | 74.9 | . | . | + | +
Cc1nc2scc(C)n2c(=O)c1S(=O)(=O)NCc1ccccc1Cl | . | . | . | 34.3 | . | . | 179.5 | 132.0
N=c1c(S(=O)(=O)c2ccccc2)cc2c(=O)n3ccccc3nc2n1Cc1ccco1 | . | . | . | 64 | . | . | 134 | 97
Cc1onc(-c2c(F)cccc2Cl)c1C(=O)O/N=C(\N)c1ccc([N+](=O)[O-])o1 | . | . | / | . | . | . | / | /
CC(C)Cc1nnc(NC(=O)c2ccc(-n3cncn3)c([N+](=O)[O-])c2)s1 | / | / | / | . | / | . | / | /
CCC(C)(C)n1nnnc1CN1CCC(NC(=O)c2ccc(Br)cc2)CC1 | . | . | . | 33 | . | . | . | .
CN1C(=O)C(=Cc2ccccc2OCc2ccc(Cl)cc2)C(=O)N(C)C1=O | . | . | . | . | . | . | / | /
COc1ccc2nccc(C(N)=O)c2c1 | . | . | . | 48.9 | . | . | 42.5 | 28.3
Cc1ccc(-c2n[nH]c(=S)n2/N=C/c2ccc(C(=O)O)cc2)cc1 | . | . | . | . | . | . | / | /
O=C(COC(=O)c1ccccc1NCCO)NNC(=O)c1cccs1 | . | . | . | 60 | . | . | + | +
OC[C@@H]1[C@@H](c2ccc(F)cc2)C(c2cccc(Cl)c2)=NN1c1ccccc1 | / | / | / | 42.5 | / | . | 40.8 | 36.1
Cc1cccc(Oc2ccccc2NC(=O)C2=COCCO2)c1 | . | . | / | . | . | . | / | /
COc1cccc(NC(=O)Cc2nnc(SCC(=O)c3ccccc3)n2C)c1 | / | / | . | 83.4 | / | . | 160.6 | 122.4
NC(=O)c1ccccc1N | . | . | . | 86 | . | . | 78 | 54
CCc1nc(-c2ccc(OC)c(OC)c2)cc2cc(OC)c(OC)cc12 | . | . | . | . | . | . | / | /

Screening data deposited in PubChem by several laboratories.
